# Test results from PubChem BioAssay (Tox21).
# A number with no mark means an inactive call. Activity calls are given as the source filed them. Calls come from the whole dose curve; as a rule, active = well fitted curve in the direction sought with a large enough effect in the repeat runs; inconclusive = weak or mixed curves; inactive = flat fitted curve, though single readings scatter.
# Assay: qHTS assay to test for compound auto fluorescence at 460 nm (blue) in HepG2 cells (AID 720687)
# Conditions: autofluorescence 405/460 nm, 1 h; series mostly up to 91.3 µM; fluorescence, % of fluorescent control: at the top concentration
# Source text: U.S. Tox21 Program National Center for Advancing Translational Sciences [NCATS] NIH Chemical Genomics Center [NCGC] U.S. Environmental Protection Agency [EPA] National Institutes of Environmental Health Sciences [NIEHS] National Toxicology Program [NTP] U.S. Food and Drug Administration [FDA] Tox21 Assay Overview: Compound auto fluorescence often interferes with screening of the compound library against various biological targets and signaling pathways. Some of these compounds may have fluorophoric properties. Such properties may interfere with the assay outputs resulting in false positives and/or negatives. To decrease such complications and ensure the compound activities are relevant in terms of biological response, the Tox21 10K compound library was screened for auto fluorescence. From the fluorophores used as reporter signals in our screening assays, the auto fluorescence equivalencies of compounds against three fluorophores have been evaluated: Triamterene, Fluorescein and Rose Bengal sodium for blue, green and red fluorescence, respectively. The fluorescence intensities were measured using Excitation/Emission wavelengths at 405/460nm, 485/535nm and 540/590nm for blue, green and red labels, respectively. This assay includes the blue fluorescence data.
# Tox21 Assay Protocol Summary: 2,000 HepG2 cells in 5 uL of culture medium (MEM containing 10% FBS) per well were dispensed into black wall/clear bottom 1536-well plates using a Multidrop Combi Dispenser (ThermoFisher Scientific, Waltham, MA). The assay plates were incubated overnight at 37 C to allow cell attachment to the well bottom, followed by the transfer of 23 nL compound or DMSO vehicle by a pintool work station (Kalypsys , San Diego, CA). After the assay plates were incubated for 1 hr at 37 C and 5% CO2, fluorescence intensities in the assay plates were measured by an Envision (PerkinElmer, Shelton, CT) plate reader using three labels for measuring blue, green and red fluorescence at […] 460, 535 and 590 nm respectively.
# % is set by controls: 0 for no effect and ±100 for the full control effect.
SMILES,"fluorescence, % of fluorescent control",outcome
CCCOC(=O)Cc1ccc(OCC(=O)N(CC)CC)c(OC)c1,-0.118% [at 46 µM],–
CC(C)C(C)(N)C#N (stereo not given),-0.173%,–
O=C1CCCCC1Cl (stereo not given),0.763% [at 95.7 µM],–
CC#Cc1cc(C)nc(Nc2ccccc2)n1,-0.576%,–
CC[C@@H](CO)NC(=O)[C@@H]1C=C2c3cccc4c3c(cn4C)C[C@H]2N(C)C1,0.82% [at 46 µM],–
O=C(Cl)c1ccccc1,0.422% [at 95.7 µM],–
CC(=O)CN(CC(C)=O)N=O,-0.0059%,–
CC(C)(C)c1cc(O)ccc1O,–,inactive
N#CN,–,inactive
C[C@H](N)C(=O)c1ccccc1,–,inactive
CCCOc1nn(C(=O)NS(=O)(=O)c2ccccc2C(=O)OC)c(=O)n1C,0.0089%,–
CCOC(=O)Nc1cccc(OC(=O)Nc2ccccc2)c1,0.0291%,–
CC[C@H](O)C(C[C@H](C)N(C)C)(c1ccccc1)c1ccccc1,0.0045% [at 95.7 µM],–
COc1ccc2c(C(=O)c3ccc(Cl)cc3)c(C)n(CC(=O)O)c2c1,0.0326% [at 46 µM],–
ClC1=C(Cl)C2(Cl)C(CBr)CC1(Cl)C2(Cl)Cl (stereo not given),–,inactive
COc1ccc(C=O)cc1O,0.0142%,–
Cc1ccc2c(c1)C1CN(C)CCC1N2 (stereo not given),-0.0642% [at 46 µM],–
CC(C)(C)NC[C@H](O)c1ccc(O)cc1Cl,0.0082% [at 46 µM],–
C=C(Cl)CSC(=S)N(CC)CC,0.0274% [at 95.7 µM],–
CCOC(=O)CC(SP(=S)(OC)OC)C(=O)OCC (stereo not given),–,inactive

SMILES,"fluorescence, % of fluorescent control",outcome
NC(=O)CS(=O)C(c1ccccc1)c1ccccc1 (stereo not given),-0.0225% [at 46 µM],–
Cl/C=C/CCl,-0.0972%,–
NCC1(CC(=O)O)CCCCC1,0.027% [at 18.6 µM],–
Oc1ccc(Cc2ccc(O)cc2)cc1,0.0133%,–
O=C(O)C(Br)(Br)Br,-0.0468%,–
CC(C)(C1CCC(O)CC1)C1CCC(O)CC1 (stereo not given),0.193%,–
CCC1(c2ccccc2)CCC(=O)NC1=O (stereo not given),-0.088% [at 46 µM],–
CCCC(C)(COC(N)=O)COC(N)=O,–,inactive
CCCCOC(C)=O,0.0093% [at 95.7 µM],–
Clc1cc2c(cc1Cl)Oc1cc(Cl)c(Cl)cc1O2,-0.0066% [at 0.37 µM],–
BrCc1ccc(Br)cc1,-0.187%,–
O=C(Cl)C(Cl)Cl,0.0356%,–
O=C/C=C/c1ccco1,-0.0095%,–
C=C(C)[C@H]1CN[C@H](C(=O)O)[C@H]1CC(=O)O,0.029% [at 46 µM],–
CCOC(=O)NC(C)(C)Cc1ccc(Cl)cc1,0.0602% [at 46 µM],–
CN(C)CCc1c[nH]c2cccc(OP(=O)(O)O)c12,-0.119%,–
Clc1nc(Cl)nc(Nc2ccccc2Cl)n1,0.122%,–
COc1cc(CCN)cc(OC)c1OC,-0.0478% [at 95.7 µM],–
CCOC(=O)COc1ccc(Cl)cc1Cl,0.183%,–
CC[C@H](N)c1ccccc1,0.0432%,–
